In the library only some 5.7% were active in any assay of this set; here they are far more common.
ATXN2 expr inh: inhibitors of ATXN2 expression; HEK-293 ATXN2-luciferase reporter, luminescence, 24 h; Potency, µM (series often up to 57 µM), for the others: top-dose activity change, negative = inhibition, hits mostly inhibitors; 0.72% of 360,000 active; AID 1745845; also: potency is read from the fitted curve at half-maximal effect; % is scaled to controls: 0 for no effect and ±100 for the full control effect; nearly all actives have a fitted effect of over 55% in size
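qHTS (up to 57 uM final) was run with 24 h compound exposure of reporter cells at 37 °C. Each well was multiplexed: SteadyGlo luminescence measured ATXN2-luciferase expression after a fluorogenic Gly-Phe-AFC viability readout (25 uM final).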
HepG2 tox: kills HepG2 cells in TGF-b inhibitor counter-screen | HepG2 CAGA-GFP viability, ATP luminescence, 18 h | Potency, µM (highest dose often 46.1 µM), for the others: at the highest dose activity change, negative = cytotoxicity, hits mostly cytotoxic | 0.76% of 410,000 active; also: potency is read from the fitted curve at half-maximal effect
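CellTiter-Glo luminescence gave cytotoxicity after 18 hours at 37 degrees C. The cells were HepG2 CAGA-GFP in 1% FBS DMEM, stimulated with 500 pg/mL TGF-beta after compound addition. %Activity was normalised to no-cell wells (complete cell-killing) and DMSO (no toxicity), and curves were fitted and classified.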
S2 tox: reduces viability in counter-screen for ATXN expression inhibitors | S2 cells (HEK-293 line with an ATXN2-luciferase reporter) viability, CellTiter-Fluor protease fluorescence, 24 h | Potency, µM (highest dose often 56.7 µM), actives largely listed as cytotoxic | 0.49% of 400,000 active; also: potency is read from the fitted curve at half-maximal effect; nearly all actives have a fitted effect of over 40% in size
TGFb SMAD3 inh: TGF-b pathway inhibition | HepG2 CAGA-GFP TGF-b/SMAD3 reporter, GFP fluorescence, 18 h; TGF-beta stimulated, 500 pg/mL final | Potency, µM (series often up to 46.1 µM), inactives show top-dose activity, negative = inhibition, usual class: inhibitors | 1.2% of 410,000 active | AID 588855; also: potency is read from the fitted curve at half-maximal effect; % is scaled to controls: 0 for no effect and ±100 for the full control effect; nearly all actives have a fitted effect of over 65% in size
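HEPG2 CAGA-GFP cells (1000/well, DMEM with 1% FBS) were pre-incubated 2 h at 37 degrees C, given compound by pin tool, then stimulated with TGF-beta at 500 pg/mL final for 18 h before per-cell GFP fluorescence imaging.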
IL1B secr inh: inflammasome signaling inhibition, IL-1 beta readout | THP-1 LPS/ATP IL-1B secretion, AlphaLISA, 16 h; hits give low values | 4.7% of 360,000 active | activity change, % at 57.5 µM; in the data active = activity change below about -50%; inconclusive = mostly about -30% to -49%; also: % is scaled to controls: 0 for no effect and ±100 for the full control effect
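THP-1 cells pretreated 1 hr with compounds (up to 57.5 uM final), then stimulated with LPS (250 ng/mL final) plus ATP (1.25 mM final); secreted IL-1B measured by AlphaLISA after 16 hr, decreased signal indicating inhibition.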
Active calls of the source: *; i = inactive; ? = inconclusive; nt = not tested or not shown; [ ] = another dose, or the depositor's remark. Unless noted, calls follow the shape of the dose curve; as a rule, active = well fitted curve in the direction sought with a large enough effect; inconclusive = small, poorly fitted or top-dose-only effect, or another doubt; inactive = no such curve, though single readings can be large; an effect the other way counts as inactive or inconclusive.

SMILES | ATXN2 expr inh | HepG2 tox | S2 tox | TGFb SMAD3 inh | IL1B secr inh
COc1ccc(Cn2nnnc2CN(Cc2cc3cc(C)ccc3[nH]c2=O)C2CCCC2)cc1 | 3.6% | -9.6% | i | -16.0% | -61.2*
O=C(Nc1ccc(F)cc1F)c1ccc2c(O)c(S(=O)(=O)c3ccc(Cl)cc3)c(=O)[nH]c2c1 | -4.2% | 7.0% | i | 25.5% | nt
CC1(c2ccccc2)CC(C)(C)N(C(=O)C2CCCO2)c2ccccc21 (stereo not drawn) | -21.8% | -18.1% | i | -24.1% | -65.2*
C=CCn1c(C)cc(C2=NNC(=NC(C)(C)C)SC2)c1C | ? | -5.9% | i | -10.9% | -76.9*
Cc1ccc2[nH]c(=O)c(CN(Cc3nnnn3C3CCCC3)C3CCCCC3)cc2c1 | -3.4% | -14.2% | i | -21.3% | 19.7
O=C(Cn1c(=O)oc2cc(S(=O)(=O)NC3CCCC3)ccc21)Nc1ccc(F)c(F)c1 | 4.0% | 0.4% | i | ? | nt
CCOC(=O)c1c(NC(=O)/C=C/C(=O)O)sc(C)c1-c1ccc(C(C)(C)C)cc1 | -12.5%[11.3 µM] | 12.6µM* | ? | ? | -106.2*
COc1ccc(/C=C\C(=O)O[C@@H]2C(O)C(O[C@@H]3OC(C)[C@H](O[C@@H]4OCC(O[C@H]5O[C@H](CO)[C@@H](O)C(O)C5O)C(O)C4O)C(O)C3O)[C@H](OC(=O)[C@]34CCC(C)(C)C[C@@H]3C3=CCC5[C@@]6(C)CC(O)C(O[C@@H]7OC(CO)C(O)[C@H](O)[C@H]7O)[C@@](C)(C(=O)O)C6CC[C@@]5(C)[C@]3(CO)CC4)O[C@H]2C)cc1 (stereo partly drawn) | 7.08µM* | -110.3% | 11.2µM* | ? | -97.2*
CCC(=O)N1CCc2cc(CNS(=O)(=O)c3cc(Cl)ccc3OC)ccc21 | nt | 0.2% | nt | -7.0% | nt
Cc1ccc(CNC(=O)c2cnc(N3CCCCC3)c3ccccc23)cc1 | nt | 0.6% | nt | 11.2µM* | nt
COc1cccc(NC(=O)c2ccc(-c3nc(COc4ccccc4)c(C)o3)cc2)c1 | nt | -36.1% | nt | ? | nt
CCc1ccc(CN2C(=O)c3ccccc3C2C(=O)NCCc2ccc(OC)c(OC)c2)cc1 (stereo not drawn) | nt | -1.8% | nt | -14.4% | nt
Cn1c(CCN2CCCC2)nc2cc(NS(=O)(=O)c3ccc(Cl)cc3)ccc21 | 29.7% | -33.8% | i | ? | -85.8*
Cc1nc2ccc(NC(=O)c3cccc(S(=O)(=O)N(C)c4ccccc4)c3)cc2s1 | 28.2µM* | 3.4% | ? | ? | 37.4
COc1cc(-c2cc(=O)c3c(O)cc(O)cc3o2)ccc1O | 25.3% | -35.3% | i | ? | -63.8*
CCCCN(C(=O)CCC(=O)O)C1CC(=O)N(c2ccc(OCCC)cc2)C1=O (stereo not drawn) | 4.9% | 15.6% | i | -9.6% | -6.5
O=S(=O)(NCC(c1ccco1)S(=O)(=O)c1ccccc1)c1cc(F)ccc1F (stereo not drawn) | nt | -4.9% | nt | ? | nt
Cc1nn(-c2ccccc2)c2nc(C3CC3)cc(C(=O)Nc3cccc(F)c3)c12 | ? | -45.2% | ? | ? | nt
COc1cccc(N(C(=O)c2nc3nccc(C)n3n2)c2nc3ccccc3s2)c1 | 45.6% | -23.9% | i | -13.9% | -91.6*
COC(=O)c1cc(CNC(=O)c2ccc(N(C)C)cc2)cc(NC(=O)c2ccccc2Cl)c1 | nt | nt | i | nt | nt
O=C(CC1OCC2CCCN2C1=O)Nc1ccc([N+](=O)[O-])cc1 (stereo not drawn) | -2.9% | -0.7% | ? | 5.2% | ?
CCCS(=O)(=O)c1c(S(=O)(=O)CCC)c2cc(C(C)(C)C)ccn2c1C(=O)c1ccccc1 | -20.1% | -10.7% | i | -1.9% | nt
Cc1ccccc1C(=O)Nc1sc(C)c(C)c1C(=O)c1ccccc1 | -3.2% | -21.2% | i | ? | -19.7
O=S(=O)(c1cccs1)N1CCN(CCOc2ccc(Cl)cc2)CC1 | ? | -32.6% | i | ? | -59.1*

Screens deposited in PubChem by National Center for Advancing Translational Sciences (NCATS).
